Screen size: about 320,000 compounds; about 2,100 (0.66%) were called active. Another 53% or so got no clear call; they are omitted. The call rests on the fitted dose curve; in most records, active means well fitted inhibition curve with a large enough effect in the signal ratio, with a control signal flat (not every such curve was filed as active); inconclusive means small, poorly fitted or top-dose-only effect, or effect the other way, or a change in a side signal; inactive means flat fitted curve, though single readings scatter; the % refers to the signal ratio. Only a selection was taken, and actives are over-represented in it overall.

Among the data in PubChem BioAssay AID2685 (National Center for Advancing Translational Sciences (NCATS), 2010) are Potency, cell number change and outcome values, retold here.
Potency means the concentration at half of the fitted maximal effect.

The nature of the assay: qHTS Assay for Lipid Storage Modulators in Drosophila S3 Cells.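 On cell number change: cells counted by Cell Tracker Red CMTPX staining in the red channel.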 The following applies: BODIPY lipid droplet fluorescence, 18-24 h, cells fed with added oleic acid; cell number change: measured here: cell count max response; series mostly up to 46.1 µM. The method in brief:
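Laser-scanning cytometry quantifies lipid droplet accumulation (500–530 nm total intensity; droplet/cell object ratio) in oleic acid-fed (400 uM added) Drosophila S3 cells treated with a concentration series. 20 uM Triacsin C defined 100% inhibition.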
Background: In qHTS, concentration-response curves come from the screen itself.
On to `Cc1ccc2c(c1)COc1c3ccc(C(=O)N4CCCCC4)cc3nn1-2`, for which the Potency result is “inactive” and the cell number change came out at -6.37%.
For `CSc1ccccc1OCc1cc(C(=O)N(C)Cc2cc(C)[nH]n2)no1`, in that order: “inactive” and -1.8%.
In the same order, the values of `COc1cccc(NS(=O)(=O)CC23CCC(CC2=O)C3(C)C)c1` (configuration not stated) are 3.66 µM (active) and -15%.
In the same order, the values of `O=C(Nc1ccc(O)cc1)N1CCOCC1` are “inactive” and 20%.
On to `COc1ccc(-c2nc(CS(=O)(=O)CC(=O)NCc3ccccc3Br)c(C)o2)cc1`, for which the Potency entry was “inactive” and the cell number change was 11.5%.
In the same order, the values of `CC1CN(C(=O)CCN2C(=O)c3ccccc3C2=O)CC(C)O1` (configuration not stated) are “inactive” and 7.71%.
For `COC(=O)Cc1c(C)nc2nc(NCc3cccc([N+](=O)[O-])c3)[nH]n2c1=O`, in that order: “inactive” and 22.4%.
For `CCOC(=O)N1CCC(NC(=O)c2ccc(CS(=O)(=O)c3ccccc3C)o2)CC1`, in that order: “inactive” and -13.7%.
Take `CCSc1nsc(NC(=O)Nc2ccc(F)cc2F)n1`: the Potency entry is “inactive”.
Regarding `CC1Sc2ccc(S(=O)(=O)N3CCC(C(=O)Nc4ccc(Cl)cc4)CC3)cc2NC1=O` (configuration not stated), the Potency result was “inactive” and the cell number change is 7.08%.
For `Cc1ccc(-c2csc3nc[nH]c(=O)c23)cc1C`, in that order: “inactive” and -18.4%.
For `O=C(NCC1CCCO1)C(=O)N/N=C\c1ccc2c(c1)OCO2` (configuration not stated), in that order: “inactive” and -7.51%.
In the case of `O=C(CN1C(=O)NC(Cc2ccccc2)C1=O)Nc1ccccc1` (configuration not stated), the Potency result was “inactive”.
Regarding `CCC(C)c1ccccc1OCC(=O)NN1C(=O)c2ccccc2C1=O` (configuration not stated), the Potency result was “inactive” and the cell number change was -0.73%.
For `O=C(/C=C/c1cccc([N+](=O)[O-])c1)c1ccc2c(c1)OCCO2`, in that order: 18.4 µM (active) and -6.34%.
In the same order, the values of `O=C1NC(c2ccc(Cl)cc2)Nc2ccccc21` (configuration not stated) are “inactive” and -23.5%.
As for `O=C(Cn1cc([N+](=O)[O-])cn1)Nc1nc2ccccc2s1`, the Potency result is “inactive”.
Consider `CCC(CC)c1nnc(NC(=O)CN2C(=O)NC3(CCCC3)C2=O)s1`, for which the cell number change is 9% and the outcome is “inactive [at 0.369 µM]”.
`CCCSc1ccc(-c2nn(-c3ccccc3)cc2/C=C(/C#N)C(=O)N2CCOCC2)cc1`: the Potency entry is “inactive” and the cell number change turned out to be -5%.
For `O=C(NCCC1=CCCCC1)c1ccc(-n2cncn2)c([N+](=O)[O-])c1`, in that order: “inactive” and -27%.
For `COc1ccc(N2C(=O)CC(Sc3nc(C)cc(C)n3)C2=O)cc1OC` (configuration not stated), in that order: “inactive” and 22%.
With `Cc1ccc(NC(=O)CNc2cccc(S(=O)(=O)N3CCCCC3)c2)cc1F`, the Potency is 1.46 µM (active).
As for `O=C(OCc1ccc(F)cc1)c1cc(=O)c2ccccc2o1`, the Potency result was “inactive” and the cell number change is 11.3%.
Turning to `NS(=O)(=O)c1ccc(CNc2ncnc3sccc23)cc1`, the Potency result was “inactive” and the cell number change was -15.1%.
Take `COc1ccc(OC)c(NC(=O)CC(NCCC2=CCCCC2)C(=O)O)c1` (configuration not stated): the Potency is 4.61 µM (active) and the cell number change was 1.58%.
For `COc1cc(C)nc(NCc2ccccc2)n1`, the Potency result is “inactive”.
For `CCS(=O)(=O)N1CCN(C(=O)c2cccc3ccccc23)CC1`, the Potency entry is “inactive” and the cell number change was 17.9%.
In the same order, the values of `CCOC(=O)/C(C#N)=C/N1CCOCC1` are “inactive” and -2.81%.
For the molecule `Cc1ccc(CSc2nnc([C@@H]3CCCN3C(=O)OC(C)(C)C)o2)cc1`, the Potency result was “inactive” and the cell number change came out at 17.7%.
In the same order, the values of `Cc1ccc2cccc(Oc3nnnn3-c3ccccc3)c2n1` are “inactive” and 10.6%.
For `CCCCNCCOCCSc1ccc(Cl)cc1`, in that order: “inactive” and -17.4%.
In the same order, the values of `COc1ccccc1CNC(=O)Cn1cccc1C(=O)c1ccccc1C` are “inactive” and -15.2%.
Consider `CCOC(=O)C1CCN(C(=O)Cn2cnc3sc(C)c(S(=O)(=O)N4CCC(C)CC4)c3c2=O)CC1`, for which the Potency is 0.58 µM (active) and the cell number change was 14.4%.
Take `Cc1c(C(=O)N2CCN(S(=O)(=O)c3cc(F)ccc3F)CC2)oc2ccccc12`: the Potency result is “inactive” and the cell number change worked out at -12.2%.
As to `CCCc1cc(=O)oc2cc(OCC(=O)NCCc3ccc(S(N)(=O)=O)cc3)ccc12`, the Potency result is “inactive” and the cell number change was -10.3%.
In the same order, the values of `CC(C)OC(=O)n1c(=S)oc2ccccc21` are “inactive” and -3.93%.
In the same order, the values of `CCOC(=O)Cn1cnc2scc(-c3ccc(C)c(C)c3)c2c1=O` are “inactive” and 4.4%.
Take `COc1ccc(S(=O)(=O)N(C)c2ccc(C(N)=O)cc2)cc1`: the Potency is 18.4 µM (active).
Still for that read-out and setting: to `COC(=O)[C@@H]1C2CCC(C(=O)Nc3ccccc3)(CC2)[C@@H]1C(=O)OC` belongs “inactive”.
`O=C1NC2(CCCCCC2)C(=O)N1Cc1ccc(Br)cc1`: the Potency entry was “inactive” and the cell number change is -22.7%.
In the same order, the values of `CCCNc1c(F)c(F)c2c(C)c3ccccc3nc2c1F` are 14.6 µM (active) and 13.7%.
`COc1ccc(N2CCN(C(=O)NC34CC5CC(CC(C5)C3)C4)CC2)cc1`: the Potency entry was “inactive”.
Same read-out and setting: the entry for `CC(=O)c1c(C)[nH]c(C(=O)NCc2cccs2)c1C` is “inactive”.
For `CC1CCN(C(CNS(=O)(=O)c2ccccc2)c2ccccc2)CC1` (configuration not stated), the Potency is 0.461 µM (active) and the cell number change was 12.1%.
In the same order, the values of `COc1ccc(C(C(=O)NCCC(C)C)N(CCO)C(=O)c2snc(C(N)=O)c2N)cc1` (configuration not stated) are “inactive” and -7.09%.
For `Cc1cc(C)c(C)c(S(=O)(=O)N2CCC(C(=O)N3CCCC3)CC2)c1C`, in that order: “inactive” and 0.752%.
As for `COCCc1nn2c(=O)cc(COC(=O)c3cc(OC)c(OC)c(OC)c3)nc2s1`, the Potency result is “inactive”.
For `N=c1c(C(=O)NCc2ccco2)cc2c(=O)n3ccccc3nc2n1Cc1ccccc1`, the Potency entry was “inactive” and the cell number change is -4.14%.
In the same order, the values of `Cc1cc(C)n(-c2nnc(C)n2/N=C/c2ccc(O)cc2)n1` are “inactive” and -6.41%.
For `COc1ccccc1OCc1cc(C(=O)N2CCCC(OCc3cccnc3)C2)no1` (configuration not stated), in that order: “inactive” and 8.19%.
Regarding `CCOc1ccc(NC(=O)CCC(=O)NNC(=O)Nc2ccc(Cl)cc2)cc1`, the Potency entry is “inactive” and the cell number change was 10.6%.
In the same order, the values of `CC1=Nc2ccccc2/C1=C\c1nc(-c2ccc(F)cc2)oc1O` are 4.11 µM (active) and -8.49%.
For `COc1ccc(-c2c(=O)n(OCc3nc4ccccc4[nH]3)c3ccccc3[n+]2[O-])cc1`, in that order: “inactive” and 2.91%.
For `CCOc1ccccc1C(=O)n1nc2nc(C)cc(C)c2c1N`, the Potency entry was “inactive” and the cell number change was 6.26%.
For `COc1ccc(NC(=O)Nc2ccc(C(=O)N3CCOCC3)cc2)cc1OC`, in that order: “inactive” and -17.3%.
In the same order, the values of `O=c1c(Cl)c(NCc2ccc(F)cc2Cl)cnn1C12CC3CC(CC(C3)C1)C2` are “inactive” and -5.4%.
With `Nc1ccc(-c2nnc(-c3ccccc3)o2)cc1`, the Potency was 18.4 µM (active).
The same measure, in the same setting: the figure for `CCCCCCSc1ccc([C@@H]2[C@H]3C(=O)N(C)C(=O)[C@H]3[C@]3(C(=O)OC)CCCCN23)cc1` is 20.6 µM (active).
In the case of `Cc1noc(C)c1CSc1nnc(-c2ccccc2)o1`, the Potency result was “inactive” and the cell number change was 4.76%.
For `NNC(=O)CNC(=O)c1cccc(Br)c1`, the Potency entry was “inactive”.
For the molecule `Cc1cccc(C)c1OCC(=O)N/N=C/c1ccncc1`, the Potency entry was “inactive” and the cell number change was 1.08%.
On to `COc1ccc(/C=N/Nc2cc(C)nc(N3CCOCC3)n2)c(OC)c1`, for which the Potency result is “inactive” and the cell number change is -6.43%.
Consider `CC(C)NC(=O)CN(Cc1ccccc1)S(=O)(=O)c1ccccc1`, for which the Potency result was “inactive” and the cell number change is 1.76%.
For `O=C(NNC(=S)NC1CC2C=CC1C2)c1cccnc1` (configuration not stated), in that order: “inactive” and 2.14%.
For `NC(Cc1ccccc1)C(O)(c1ccccc1)c1ccccc1` (configuration not stated), in that order: “inactive” and -20.2%.
Consider `O=C(O)CNS(=O)(=O)Cc1ccccc1`, for which the Potency entry is “inactive” and the cell number change was 2.83%.
On to `COc1cc(/C=C2\CC/C(=C\c3ccc(OCCO)c(OC)c3)C2=O)ccc1OCCO`, for which the Potency was 16.4 µM (active) and the cell number change is 11.6%.
For `N#Cc1nc(Cc2ccccc2)oc1N1CCCC1`, in that order: “inactive” and -9.44%.
Regarding `Cc1c(C(=O)N(Cc2ccccc2)C2CCS(=O)(=O)C2)oc2ccccc12` (configuration not stated), the Potency result is “inactive” and the cell number change turned out to be 19%.
Consider `CN(C(=O)CC1C(=O)NCCN1Cc1ccc(F)c(F)c1)C1CCOCC1` (configuration not stated), for which the Potency result was “inactive” and the cell number change is 1.07%.
Turning to `CCOc1ccc2nc(N3C(=O)/C(=C/c4ccccc4)NC3=S)sc2c1`, the Potency was 9.2 µM (active) and the cell number change turned out to be -2.65%.
Take `CCC(=O)Nc1ccc(Oc2ccc3c(c2)C(=O)NC3=O)cc1`: the Potency result was “inactive” and the cell number change is -7.29%.
In the same order, the values of `COc1cc(/C=C/C(=O)N2C(=O)c3cccc(N)c3C2=O)cc(OC)c1OC` are 5.17 µM (active) and -14.5%.
As to `COc1ccccc1NS(=O)(=O)c1ccc2[nH]c(=O)[nH]c2c1`, the Potency entry is “inactive” and the cell number change was -22.3%.
For `COc1ccccc1NC(=S)NCc1ccc(F)cc1`, in that order: 11.6 µM (active) and -1.4%.
Take `CCC(=O)Nc1c2c(nn1-c1ccc(OC)cc1)CS(=O)C2` (configuration not stated): the Potency result is “inactive” and the cell number change is -17%.
For `Cc1ccc(C(=O)OCC(=O)N2CCOCC2)cc1`, in that order: “inactive” and -0.794%.
Regarding `CC(=O)Nc1ccc(NC(=O)c2cc(-n3cnnc3)ccc2Cl)cc1`, the Potency result is “inactive”.
Same read-out and setting: to `Cc1cccn2c(=O)c3cc(C(N)=S)c(=N)n(CCCN4CCOCC4)c3nc12` belongs “inactive”.
With `Cc1ccc(CNC(=O)C2CCCN(S(=O)(=O)c3cnc[nH]3)C2)cc1` (configuration not stated), the Potency result was “inactive” and the cell number change was found to be -11.5%.
In the same order, the values of `O=C(CN(Cc1ccc(F)cc1)C(=O)c1csnn1)NC1CCCC1` are “inactive” and 10.5%.
For `Cc1nnc2c(NCCc3ccccc3)nc3ccccc3n12`, in that order: “inactive” and 6.11%.
Turning to `COc1ccc(C2CC3(CC(C)(C)NC(SC)=N3)Oc3cc(O)cc(C)c32)cc1` (configuration not stated), the Potency was 23.1 µM (active) and the cell number change is 26.2%.
In the same order, the values of `COCCCNC(=O)CS(=O)Cc1nc(-c2ccccc2C)oc1C` (configuration not stated) are “inactive” and -1.92%.
In the case of `S=C(NCCc1ccccc1)N1CCn2cccc2C1c1ccncc1` (configuration not stated), the Potency was 7.31 µM (active) and the cell number change was 15.3%.
For `O=C(CS(=O)(=O)c1c[nH]c2ccccc12)Nc1ccc(F)cc1`, in that order: “inactive” and 1.05%.
For `c1ccc(-n2cc(CN3CCC(N4CCOCC4)CC3)c(-c3ccc4c(c3)OCO4)n2)cc1`, in that order: “inactive” and 13.9%.
Regarding `O=C(c1c(F)cccc1F)N(C1CCCCC1)C1CCCCC1`, the Potency result is “inactive” and the cell number change was determined as -23%.
Turning to `O=C1NC(=S)S/C1=C\C=C\c1ccc([N+](=O)[O-])o1`, the Potency was 6.51 µM (active) and the cell number change was -18.3%.
In the same order, the values of `O=C(Cn1c(NCCCO)nc2ccccc21)c1ccc(F)cc1` are “inactive” and 11.9%.
`COc1ccc(CNC(=O)[C@H](C)NC(=O)C2CCN(S(=O)(=O)c3ccc(C)cc3)CC2)cc1`: the Potency entry is “inactive” and the cell number change is -4.43%.
